Source: PubChem BioAssay (EPA / NIEHS)
The source made the active and inactive calls. Rule for the calls: active = hit-call score of the fitted dose curve at least 0.9, where 1 is the maximum; inactive = score below 0.9.

Experiments:
Details in all cases: mRNA level, 48 h; actives raise or lower the signal
[1] = read-out: JUN Transcription Factor, JUN (gene 3725); test: LTEA_HepaRG_JUN: Life Technologies and Expression Analysis (LTEA) Assay for JUN Transcription Factor using HepaRG (AID 2283513)
Summary of the method: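 Differentiated HepaRG cells were exposed to chemicals for 48 h in serum-free induction medium, 8 concentrations from 100 uM in half-log steps, 0.5% DMSO vehicle, in duplicate. JUN mRNA was quantified by TaqMan qRT-PCR, normalized to ACTB, GAPDH, POLR2A.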

[2] = read-out: Lipase C (LIPC), LIPC (gene 3990); test: LTEA_HepaRG_LIPC: Life Technologies and Expression Analysis (LTEA) Assay for Lipase C (LIPC) using HepaRG (AID 2283514)
Summary of the method: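 Differentiated human HepaRG cells in serum-free induction medium were exposed in duplicate for 48 h to eight concentrations (top 100 uM, half-log steps, 0.5% DMSO). LIPC mRNA was quantified by TaqMan qRT-PCR, normalized to ACTB, GAPDH and POLR2A, with bidirectional fitting versus DMSO.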

[3] = read-out: Lipoprotein lipase (LPL), LPL (gene 4023); test: LTEA_HepaRG_LPL: Life Technologies and Expression Analysis (LTEA) Assay for Lipoprotein lipase (LPL) using HepaRG (AID 2283515)
Summary of the method: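 Differentiated human HepaRG cells in serum-free induction medium were exposed in duplicate for 48 h to eight half-log concentrations (top 100 uM) in 0.5% DMSO. LPL mRNA was quantified by TaqMan qRT-PCR, normalized to ACTB, GAPDH and POLR2A.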

[4] = read-out: MicroRNA 122 (MIR122), gene 406906; test: LTEA_HepaRG_MIR122: Life Technologies and Expression Analysis (LTEA) Assay for MicroRNA 122 (MIR122) using HepaRG (AID 2283516); note: the transcript read is the microRNA miR-122
Summary of the method: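 Differentiated human HepaRG cells were exposed 48 h in serum-free induction medium to eight half-log concentrations (top 100 uM, 0.5% DMSO). Transcript level was measured by TaqMan qRT-PCR, normalized to ACTB, GAPDH and POLR2A, and fitted bidirectionally versus DMSO.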

[5] = read-out: matrix metalloproteinase-10 (MMP10), MMP10 (gene 4319); test: LTEA_HepaRG_MMP10: Life Technologies and Expression Analysis (LTEA) Assay for matrix metalloproteinase-10 (MMP10) using HepaRG (AID 2283517)
Summary of the method: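 HepaRG, collagen I, ~100,000 cells/well; serum-free induction medium; 48 h exposure, duplicate, 8-pt half-log to 100 uM, 0.5% DMSO. Readout: TaqMan qRT-PCR, normalized to ACTB/GAPDH/POLR2A; bidirectional fit vs DMSO.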

MYC, MYC (gene 4609) = test: LTEA_HepaRG_MYC: Life Technologies and Expression Analysis (LTEA) Assay for MYC using HepaRG (AID 2283518)
Summary of the method: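 Expression changes were scored by TaqMan qRT-PCR with ACTB, GAPDH and POLR2A normalization. Cultures in serum-free induction medium received duplicate 8-point concentration series, highest 100 uM, for 48 h; DMSO (0.5%) served as baseline.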

[6] = read-out: matrix metalloproteinase-3 (MMP3), MMP3 (gene 4314); test: LTEA_HepaRG_MMP3: Life Technologies and Expression Analysis (LTEA) Assay for matrix metalloproteinase-3 (MMP3) using HepaRG (AID 2283519)
Summary of the method: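 Differentiated human HepaRG cells, plated 48 h on collagen I, were exposed in duplicate for 48 h in serum-free induction medium to eight half-log concentrations up to 100 uM in 0.5% DMSO. MMP3 mRNA was quantified by TaqMan qRT-PCR, normalised to ACTB, GAPDH and POLR2A.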

[7] = read-out: Paternally Expressed 10 (PEG10), PEG10 (gene 23089); test: LTEA_HepaRG_PEG10: Life Technologies and Expression Analysis (LTEA) Assay for Paternally Expressed 10 (PEG10) using HepaRG (AID 2283520)
Summary of the method: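 Differentiated HepaRG cells, plated 48 h then switched to serum-free induction medium, were exposed in duplicate for 48 h to eight half-log concentrations topping at 100 uM in 0.5% DMSO. PEG10 mRNA was quantified by TaqMan qRT-PCR, normalised to ACTB, GAPDH and POLR2A.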

[8] = read-out: Protein phosphatase 2A (PPP2R4), PTPA (gene 5524); test: LTEA_HepaRG_PPP2R4: Life Technologies and Expression Analysis (LTEA) Assay for Protein phosphatase 2A (PPP2R4) using HepaRG (AID 2283522)
Summary of the method: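 Differentiated HepaRG cells in serum-free induction medium were exposed in duplicate for 48 h to eight concentrations, top 100 uM with half-log dilutions, in 0.5% DMSO. PPP2R4 mRNA was quantified by TaqMan qRT-PCR, normalized to ACTB, GAPDH and POLR2A.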

[9] = read-out: Phosphatase and tensin (PTEN), PTEN (gene 5728); test: LTEA_HepaRG_PTEN: Life Technologies and Expression Analysis (LTEA) Assay for Phosphatase and tensin (PTEN) using HepaRG (AID 2283523)
Summary of the method: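 Differentiated human HepaRG cells, plated 48 h then switched to serum-free induction medium, were exposed in duplicate for 48 h to eight half-log concentrations up to 100 uM in 0.5% DMSO. PTEN mRNA measured by TaqMan qRT-PCR, normalized to ACTB/GAPDH/POLR2A, bidirectional fit versus DMSO.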

[10] = read-out: solute carrier (SLC22A1), SLC22A1 (gene 6580); test: LTEA_HepaRG_SLC22A1: Life Technologies and Expression Analysis (LTEA) Assay for solute carrier (SLC22A1) using HepaRG (AID 2283524)
Summary of the method: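 Human HepaRG cells were plated 48 h, switched to serum-free induction medium, then exposed in duplicate for 48 h to 8-point half-log series from 100 uM in 0.5% DMSO. SLC22A1 mRNA measured by qRT-PCR, normalized to ACTB/GAPDH/POLR2A, fitted bidirectionally versus DMSO.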

[11] = read-out: Pyruvate Dehydrogenase Kinase 4 (PDK4), PDK4 (gene 5166); test: LTEA_HepaRG_PDK4: Life Technologies and Expression Analysis (LTEA) Assay for Pyruvate Dehydrogenase Kinase 4 (PDK4) using HepaRG (AID 2283525)
Summary of the method: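 Differentiated human HepaRG cells, pre-cultured 48 h, were exposed in duplicate for 48 h in serum-free induction medium to eight half-log concentrations up to 100 uM in 0.5% DMSO. PDK4 mRNA was quantified by qRT-PCR, normalized to ACTB, GAPDH and POLR2A, bidirectional fitting versus DMSO.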

[12] = read-out: NAD(P)H dehydrogenase [quinone] 1 (NQO1), NQO1 (gene 1728); test: LTEA_HepaRG_NQO1: Life Technologies and Expression Analysis (LTEA) Assay for NAD(P)H dehydrogenase [quinone] 1 (NQO1) using HepaRG (AID 2283526)
Summary of the method: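 Differentiated HepaRG cells, plated 48 h and then switched to serum-free induction medium, were exposed in duplicate for 48 h to 8-point half-log concentrations up to 100 uM in 0.5% DMSO. mRNA measured by qRT-PCR, normalized to ACTB, GAPDH, POLR2A; bidirectional fit versus DMSO.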

[13] = read-out: Nuclear factor erythroid 2-related factor 2 (Homo sapiens) (UniProt Q16236); test: LTEA_HepaRG_NFE2L2: Life Technologies and Expression Analysis (LTEA) Assay for Nuclear factor erythroid 2-related factor 2 (NFE2L2) Transcription Factor using HepaRG (AID 2283527);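 note: TaqMan qRT-PCR transcript level normalised to ACTB GAPDH and POLR2A housekeeping genes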
Summary of the method: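 Differentiated human HepaRG cells in serum-free induction medium were exposed for 48 h to eight concentrations (top 100 uM, half-log dilutions, 0.5% DMSO), in duplicate. NFE2L2 mRNA was quantified by TaqMan qRT-PCR, normalized to ACTB, GAPDH and POLR2A, with bidirectional fitting versus DMSO.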

[14] = read-out: succinate dehydrogenase complex iron sulfur subunit B (SDHB), SDHB (gene 6390); test: LTEA_HepaRG_SDHB: Life Technologies and Expression Analysis (LTEA) Assay for succinate dehydrogenase complex iron sulfur subunit B (SDHB) using HepaRG (AID 2283528)
Summary of the method: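 A human HepaRG culture in serum-free induction medium received test chemicals for 48 h over an eight-point range capped at 100 uM. SDHB expression change was quantified by qRT-PCR.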

[15] = read-out: Signal transducer and activator of transcription 3 (Homo sapiens) (UniProt P40763); test: LTEA_HepaRG_STAT3: Life Technologies and Expression Analysis (LTEA) Assay for Signal transducer and activator of transcription (STAT3) using HepaRG (AID 2283529)
Summary of the method: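 Differentiated human HepaRG cells in serum-free induction medium were exposed in duplicate for 48 h to eight half-log concentrations up to 100 uM in 0.5% DMSO. STAT3 mRNA was quantified by TaqMan qRT-PCR, normalized to ACTB, GAPDH and POLR2A, and fitted bidirectionally against DMSO.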

[16] = read-out: solute carrier (SLCO1B1), SLCO1B1 (gene 10599); test: LTEA_HepaRG_SLCO1B1: Life Technologies and Expression Analysis (LTEA) Assay for solute carrier (SLCO1B1) using HepaRG (AID 2283530)
Summary of the method: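 Human HepaRG cultures treated for 48 h with an eight-concentration half-log series topping at 100 uM; SLCO1B1 measured by qRT-PCR and fitted bidirectionally relative to DMSO.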

[17] = read-out: sulfotransferase 2A1 (SULT2A1), SULT2A1 (gene 6822); test: LTEA_HepaRG_SULT2A1: Life Technologies and Expression Analysis (LTEA) Assay for sulfotransferase 2A1 (SULT2A1) using HepaRG (AID 2283531)
Summary of the method: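 Gene-expression endpoint in a human liver cell line: SULT2A1 mRNA change after 48 h chemical treatment, curves fitted in both directions relative to 0.5% DMSO vehicle. Concentrations spanned eight half-log steps from 100 uM.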

[18] = read-out: Transforming Growth Factor (TGFA), TGFA (gene 7039); test: LTEA_HepaRG_TGFA: Life Technologies and Expression Analysis (LTEA) Assay for Transforming Growth Factor (TGFA) using HepaRG (AID 2283532)
Summary of the method: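 Differentiated human HepaRG cells, plated 48 h then switched to serum-free induction medium, were exposed in duplicate for 48 h to 8-point half-log series from 100 uM in 0.5% DMSO. TGFA mRNA measured by qRT-PCR, normalized to ACTB/GAPDH/POLR2A, bidirectional fit versus DMSO.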

[19] = read-out: Nuclear factor NF-kappa-B p105 subunit (Homo sapiens) (UniProt P19838); test: LTEA_HepaRG_NFKB1: Life Technologies and Expression Analysis (LTEA) Assay for Nuclear Factor Kappa B Subunit 1 (NFKB1) using HepaRG (AID 2283521);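 note: TaqMan qRT-PCR transcript normalised to ACTB GAPDH and POLR2A housekeeping genes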
Summary of the method: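 Human HepaRG cells receive eight half-log concentrations, highest 100 uM, for 48 h. NFKB1 expression is then quantified by qRT-PCR and analysed for up- or down-regulation relative to 0.5% DMSO vehicle.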

Measured: outcome

Chain of Signal transducer and activator of transcription 3 (Homo sapiens) (P40763 whole entry, looked up): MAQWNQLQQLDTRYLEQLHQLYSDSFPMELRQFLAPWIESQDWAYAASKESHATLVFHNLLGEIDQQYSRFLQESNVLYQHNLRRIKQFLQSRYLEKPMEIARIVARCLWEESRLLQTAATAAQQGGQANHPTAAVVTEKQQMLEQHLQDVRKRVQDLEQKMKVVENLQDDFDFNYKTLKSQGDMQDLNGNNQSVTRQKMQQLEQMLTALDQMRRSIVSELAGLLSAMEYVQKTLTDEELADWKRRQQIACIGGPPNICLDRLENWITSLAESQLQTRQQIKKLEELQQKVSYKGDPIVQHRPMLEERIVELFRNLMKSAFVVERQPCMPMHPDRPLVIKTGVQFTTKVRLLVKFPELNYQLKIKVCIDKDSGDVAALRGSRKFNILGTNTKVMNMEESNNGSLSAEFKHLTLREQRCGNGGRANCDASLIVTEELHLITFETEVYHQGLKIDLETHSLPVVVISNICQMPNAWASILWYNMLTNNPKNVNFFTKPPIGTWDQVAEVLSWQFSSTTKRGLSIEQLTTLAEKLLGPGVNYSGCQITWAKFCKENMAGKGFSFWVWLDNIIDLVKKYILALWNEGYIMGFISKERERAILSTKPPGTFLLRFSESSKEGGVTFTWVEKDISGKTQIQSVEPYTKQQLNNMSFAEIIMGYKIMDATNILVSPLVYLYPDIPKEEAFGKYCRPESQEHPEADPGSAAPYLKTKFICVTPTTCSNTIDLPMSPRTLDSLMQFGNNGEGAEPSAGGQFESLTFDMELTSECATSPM
Chain of Nuclear factor erythroid 2-related factor 2 (Homo sapiens) (Q16236 whole entry, looked up): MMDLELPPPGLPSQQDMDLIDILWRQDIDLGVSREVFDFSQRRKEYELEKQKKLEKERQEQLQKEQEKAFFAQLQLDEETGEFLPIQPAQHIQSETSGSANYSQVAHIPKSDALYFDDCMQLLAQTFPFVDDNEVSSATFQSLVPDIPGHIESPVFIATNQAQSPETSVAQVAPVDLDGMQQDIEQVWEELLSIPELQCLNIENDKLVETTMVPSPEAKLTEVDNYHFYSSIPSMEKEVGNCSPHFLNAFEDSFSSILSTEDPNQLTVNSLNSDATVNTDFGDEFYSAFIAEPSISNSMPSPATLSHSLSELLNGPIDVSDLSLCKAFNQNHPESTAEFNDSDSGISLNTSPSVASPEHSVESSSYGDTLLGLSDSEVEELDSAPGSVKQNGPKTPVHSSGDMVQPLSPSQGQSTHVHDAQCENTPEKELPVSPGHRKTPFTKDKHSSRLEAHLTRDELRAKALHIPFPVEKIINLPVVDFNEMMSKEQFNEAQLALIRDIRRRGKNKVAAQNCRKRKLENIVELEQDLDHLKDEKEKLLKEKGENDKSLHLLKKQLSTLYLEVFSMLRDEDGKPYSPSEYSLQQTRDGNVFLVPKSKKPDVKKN
Chain of Nuclear factor NF-kappa-B p105 subunit (Homo sapiens) (P19838 whole entry, looked up): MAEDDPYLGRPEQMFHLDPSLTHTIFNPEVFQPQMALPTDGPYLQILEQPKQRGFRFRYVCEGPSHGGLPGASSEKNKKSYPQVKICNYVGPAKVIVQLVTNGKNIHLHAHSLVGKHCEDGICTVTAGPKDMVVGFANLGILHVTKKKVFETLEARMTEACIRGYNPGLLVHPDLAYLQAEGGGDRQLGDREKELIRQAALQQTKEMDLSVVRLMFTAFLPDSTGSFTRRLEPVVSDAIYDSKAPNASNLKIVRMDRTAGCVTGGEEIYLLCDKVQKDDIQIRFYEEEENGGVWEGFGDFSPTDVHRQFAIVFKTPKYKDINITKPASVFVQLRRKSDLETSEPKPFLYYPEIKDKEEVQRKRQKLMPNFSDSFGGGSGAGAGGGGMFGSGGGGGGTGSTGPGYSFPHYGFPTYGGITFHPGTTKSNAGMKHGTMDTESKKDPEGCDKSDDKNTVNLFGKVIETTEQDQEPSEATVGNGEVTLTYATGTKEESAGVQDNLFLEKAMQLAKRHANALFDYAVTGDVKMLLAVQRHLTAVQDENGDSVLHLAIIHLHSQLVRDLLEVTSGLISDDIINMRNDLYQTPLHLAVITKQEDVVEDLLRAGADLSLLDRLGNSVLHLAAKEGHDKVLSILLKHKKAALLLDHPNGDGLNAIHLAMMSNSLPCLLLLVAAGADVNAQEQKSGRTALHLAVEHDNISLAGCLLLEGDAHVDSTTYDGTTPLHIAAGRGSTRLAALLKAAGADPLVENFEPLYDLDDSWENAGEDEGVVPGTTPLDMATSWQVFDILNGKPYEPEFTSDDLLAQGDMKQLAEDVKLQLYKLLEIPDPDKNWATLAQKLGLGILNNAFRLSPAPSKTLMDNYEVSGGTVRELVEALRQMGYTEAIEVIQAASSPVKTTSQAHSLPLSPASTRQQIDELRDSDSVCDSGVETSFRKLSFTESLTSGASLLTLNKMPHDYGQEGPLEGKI

O=C1OC(=O)C2C3C=CC(C3)C12 (stereo unspecified)
not listed: [19]
inactive: all other assays above

COC(=O)c1ccccc1O
not listed: [6]
inactive: all other assays above

CC1(C)C(=O)N(Br)C(=O)N1Br
not listed: [17] | [19]
inactive: all other assays above
